Experimental findings from PubChem BioAssay are described below.

The source made the active and inactive calls.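 Rule for the calls, unless noted: active = inhibition above 20% together with a positive visual image hit; inconclusive = visual image hit but inhibition not above 20%; inactive = no visual image hit.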

The nature of assay [1]: inhibitors of TNFa-induced NFkB p65 translocation, primary screen, imaging, HUVEC, MLSMR starter and 10KST1 sets (AID 438).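 For inhibition: signal is the nuclear over cytoplasmic p65 intensity ratio per well.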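 Note: compound added about 3h40 before a 20 min TNFalpha stimulation.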 To be noted: HUVEC TNFa-induced p65 nuclear translocation; cell count: measured here: nuclei count (cytotoxicity indicator), at 2.08 µM; inhibition: at 2 µM, stronger effect = higher value, 0% TNFa-plus-vehicle, 100% no-TNFa wells.
Assay [2] can be described thus: inhibitors of mutant huntingtin aggregation, primary screen, imaging, exon1htt(103Q)mCFP cells, high-content imaging (AID 483;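 active = visual image review flags a hit and inhibition of aggregation exceeds 20%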;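 note: compound exposure lasted 3 days before fixation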;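 for nuclei count: percent of the per-plate median nuclei count of sample wells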). Particulars: exon1htt(103Q)mCFP cell line, aggregate imaging, at 2 µM; inhibition of aggregation: stronger effect = higher value; nuclei count: measured here: cell count, toxicity.
The nature of assay [3]: inhibitors of E-selectin induction by TNFa, primary screen, imaging, HUVEC, immunofluorescence, MLSMR starter and 10KST1 sets (AID 487;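 active = visually confirmed hit in the image check and inhibition above 20%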;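 for inhibition: signal is fraction of cell area covered by stained E-selectin grains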;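 for nuclei count: 100% = median nuclei count of all wells on the same plate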). Particulars: HUVEC TNFalpha-induced E-selectin immunofluorescence imaging, at 2 µM; inhibition: stronger effect = higher value; nuclei count: measured here: cell number, toxicity.
Assay [4] addresses Voltage-gated potassium channel subunit beta-2 (Rattus norvegicus) (UniProt P62483). In words: KvBeta enzyme negative modulators, primary screen, biochemical, NADPH fluorescence (AID 622;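 active = fluorescence slope higher than the sample average by over 3 SD, cut at about -0.22 in these data, passing the limit was not always enough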;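 note: slope of raw intensity against log time taken from 70 to 1610 s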). To be noted: recombinant KvBeta, 4-cyanobenzaldehyde reduction, at 10 µM, stronger effect = higher value.
The target is the same in assay [5]. In words: KvBeta positive modulators, primary screen, biochemical, NADPH fluorescence (AID 623;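 active = NADPH fluorescence slope more negative than the mean of all samples by about 3 SD, 99.7% confidence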;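 note: fluorescence intensity change per second fitted from 20 to 320 s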). Particulars: Recombinant KvBeta, NADPH fluorescence decrease slope, 10 min; at 10 µM; stronger effect = lower value.
Assay [6] addresses Alpha-2C adrenergic receptor (Homo sapiens) (UniProt P18825). In words: modulators of alpha2C/GIRK thallium flux, primary screen, cell-based, HEK293 alpha2C/GIRK1/2 (AID 624;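 active = fluorescence slope after compound addition differing from the mean of all screened samples at 99.7% confidence, in either direction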;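 note: slope of fluorescence ratio to pre-addition baseline per second over 15 to 24 s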). To be noted: thallium flux BTC fluorescence, at 10 µM, actives lie on both sides.
Assay [7] is described as follows: inhibitors of Sendai virus-induced IRF3 signaling, primary screen, TLR/RLR signaling modifier project, cell-based, Sendai virus stimulus, luciferase, 10K MLSCN set (AID 602276;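 active = inhibition at or above 50% at 10 µM; inactive = inhibition below 50%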;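 note: firefly luciferase from ISG56 promoter only with Renilla not read in this screen; 0% = Sendai virus plus DMSO and 100% = medium plus DMSO without virus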). Particulars: HEK293 RL24 IRF3 luciferase reporter, at 10 µM, stronger effect = higher value. In general terms: In a reporter assay the amount or activity of a reporter protein is the signal.
The nature of assay [8]: inhibitors of poly I:C-induced TLR3 signaling, primary screen, cell-based, poly I:C stimulus, luciferase, 10K MLSCN set (AID 602277;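 active = inhibition of the reporter signal at or above 50%; inactive = inhibition below 50%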). To be noted: HEK293-TLR3 RL24 IRF3 luciferase reporter, at 10 µM, stronger effect = higher value.

As a reminder, the inhibition is the drop in the measured response relative to a control, in per cent.

Sequence of Alpha-2C adrenergic receptor (Homo sapiens) (P18825 whole entry, looked up): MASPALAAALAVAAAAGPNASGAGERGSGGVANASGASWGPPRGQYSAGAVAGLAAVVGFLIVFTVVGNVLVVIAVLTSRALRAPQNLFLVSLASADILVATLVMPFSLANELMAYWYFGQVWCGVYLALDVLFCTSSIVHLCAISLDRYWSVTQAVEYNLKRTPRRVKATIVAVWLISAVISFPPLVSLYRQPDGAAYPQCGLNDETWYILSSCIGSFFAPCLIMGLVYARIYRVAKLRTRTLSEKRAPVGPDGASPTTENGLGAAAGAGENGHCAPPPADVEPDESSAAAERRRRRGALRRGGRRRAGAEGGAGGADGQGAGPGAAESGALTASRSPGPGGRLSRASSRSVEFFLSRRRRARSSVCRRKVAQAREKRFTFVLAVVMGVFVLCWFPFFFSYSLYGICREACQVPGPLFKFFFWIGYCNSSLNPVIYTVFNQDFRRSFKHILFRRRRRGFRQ
Sequence of Voltage-gated potassium channel subunit beta-2 (Rattus norvegicus) (P62483 whole entry, looked up): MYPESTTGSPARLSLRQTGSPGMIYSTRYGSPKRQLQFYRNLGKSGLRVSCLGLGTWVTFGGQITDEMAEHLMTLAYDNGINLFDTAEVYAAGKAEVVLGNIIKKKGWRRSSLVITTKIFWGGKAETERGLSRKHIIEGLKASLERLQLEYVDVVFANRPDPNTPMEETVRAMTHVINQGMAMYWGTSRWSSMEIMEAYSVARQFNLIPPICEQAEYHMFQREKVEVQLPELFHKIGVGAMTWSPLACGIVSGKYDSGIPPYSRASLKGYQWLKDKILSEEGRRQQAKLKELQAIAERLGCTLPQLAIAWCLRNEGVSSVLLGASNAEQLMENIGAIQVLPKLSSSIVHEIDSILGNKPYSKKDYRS

`CCOC(=O)C1CCN(c2cc(C)nc3cc(-c4cccc(F)c4)nn23)CC1`: in assay [1], the cell count worked out at 675. Also, the inhibition was -4.7% (inactive) in assay [1], -82.8% (inactive) in assay [3], -8.57% (inactive) in assay [7] and -12.2% (inactive) in assay [8]. For the same compound, the inhibition of aggregation in assay [2] is 12% (inactive). Besides, the nuclei count in assay [2] came out at 97.8%; in assay [3] it was 99.1%. In addition, in assay [4], the fluorescence slope was -0.35 (inactive). Moreover, the NADPH fluorescence slope in assay [5] is -1.5e-05 (inactive). Further, in assay [6], the slope was 0.00523 (inactive).
In the case of `COc1ccccc1OCCOc1ccccc1/C=N/n1cnnc1`, the cell count in assay [1] is 375. Besides, the inhibition in assay [1] is -3.8% (inactive); in assay [3] it was -66.6% (inactive); in assay [7], -3.21% (inactive); in assay [8], -1.03% (inactive). The inhibition of aggregation in assay [2] is -14.3% (inactive). Moreover, the nuclei count in assay [2] worked out at 94.1%; in assay [3], 103%. Also, the fluorescence slope in assay [4] is -0.402 (inactive). Moreover, in assay [5], the NADPH fluorescence slope was -2.8e-05 (inactive). Moreover, the slope in assay [6] is 0.00507 (inactive).
For `COc1cccc(C2C(C(=O)c3ccc(C)o3)=C(O)C(=O)N2CCCN(C)C)c1` (centres undefined), the cell count in assay [1] worked out at 239. Further, the inhibition in assay [1] is -10.9% (inactive); in assay [3], -110% (inactive); in assay [7] it was 10.4% (inactive); in assay [8] it was 15.6% (inactive). The inhibition of aggregation in assay [2] is 45.3% (active). Moreover, the figures for the nuclei count in assay [2] and in assay [3] were 83.9% and 111%, respectively. The fluorescence slope in assay [4] was -0.592 (inactive). Also, the NADPH fluorescence slope in assay [5] is -5.1e-05 (inactive). Also, in assay [6], the slope was 0.00639 (inactive).
With `NCCN1CCN(CCN)CC1`, the cell count in assay [1] turned out to be 728. Besides, the inhibition in assay [1] was -10% (inactive); in assay [3], -23.9% (inactive); in assay [7], 12.2% (inactive); in assay [8], 18.8% (inactive). Moreover, in assay [2], the inhibition of aggregation is -4.6% (inactive). Further, the nuclei count came to 116% in assay [2] and 132% in assay [3]. The fluorescence slope in assay [4] is -0.436 (inactive). The NADPH fluorescence slope in assay [5] was -1.1e-05 (inactive). Further, the slope in assay [6] is 0.00707 (inactive).
Consider `CC(C)(C)NC(=O)NC(=O)COc1ccccc1C#N`, for which the cell count in assay [1] worked out at 432. The inhibition in assay [1] is -28.2% (inactive); in assay [3] it was -27% (inactive); in assay [7], 2.8% (inactive); in assay [8], -67.2% (inactive). In assay [2], the inhibition of aggregation is -6.3% (inactive). Besides, the nuclei count in assay [2] worked out at 108%; in assay [3], 139%. Moreover, the fluorescence slope in assay [4] was -0.591 (inactive). The NADPH fluorescence slope in assay [5] was 8.6e-06 (inactive). Moreover, the slope in assay [6] is 0.0068 (inactive).
Turning to `CC(=O)Nc1ccc(S(=O)(=O)Nc2nc3c(s2)CCCC3)cc1`, the cell count in assay [1] is 638. Moreover, the inhibition is -2.1% (inactive) in assay [1], -46.9% (inactive) in assay [3], 5.19% (inactive) in assay [7] and -2.08% (inactive) in assay [8]. Besides, in assay [2], the inhibition of aggregation is 41.1% (inactive). In addition, the nuclei count in assay [2] amounted to 95.3%; in assay [3], 108%. Moreover, the fluorescence slope in assay [4] is -0.54 (inactive). Further, in assay [5], the NADPH fluorescence slope is -4.4e-05 (inactive). Also, in assay [6], the slope was 0.00526 (inactive).
As to `CCc1ccccc1N1CC23C=CC(O2)C(C(=O)O)C3C1=O` (centres undefined), the cell count in assay [1] was found to be 591. Further, the inhibition in assay [1] is -3.4% (inactive); in assay [3] it was -23.4% (inactive); in assay [7], 12.3% (inactive); in assay [8], 36.8% (inactive). Also, in assay [2], the inhibition of aggregation was -8.2% (inactive). The nuclei count in assay [2] is 103%; in assay [3], 105%. Also, the fluorescence slope in assay [4] was -0.515 (inactive). Moreover, in assay [5], the NADPH fluorescence slope is -2.2e-05 (inactive). In addition, the slope in assay [6] was 0.00685 (inactive).
For the compound `CCCCNC(=O)CSc1nc2ccc(N3CCOCC3)cc2c(=O)n1CCc1ccccc1`, the cell count in assay [1] is 533. Moreover, the inhibition in assay [1] was -0.8% (inactive); in assay [3], -18.8% (inactive); in assay [7], 2.7% (inactive); in assay [8] it was 10.3% (inactive). In assay [2], the inhibition of aggregation is 28.7% (active). Moreover, the nuclei count in assay [2] was found to be 48.9%; in assay [3], 110%. In addition, the fluorescence slope in assay [4] is -0.565 (inactive). Besides, the NADPH fluorescence slope in assay [5] was -1.2e-05 (inactive). In assay [6], the slope was 0.00671 (inactive).
`Cc1[nH]nc(N=CC2=C(O)CC(C)(C)CC2=O)c1-c1ccccc1`: the cell count in assay [1] is 551. The inhibition in assay [1] was -8.6% (inactive); in assay [3] it was 15.4% (inactive); in assay [7], -16.8% (inactive); in assay [8] it was 13.8% (inactive). In addition, the inhibition of aggregation in assay [2] is -3.5% (inactive). Moreover, the nuclei count in assay [2] was 85.2%; in assay [3] it was 95.3%. For the same compound, in assay [4], the fluorescence slope is -0.344 (inactive). The NADPH fluorescence slope in assay [5] was -2.3e-05 (inactive). Moreover, in assay [6], the slope was 0.00489 (inactive).
Take `CC(C)Oc1ccc(N2CC(C(=O)Nc3ccccc3F)CC2=O)cc1` (centres undefined): the cell count in assay [1] turned out to be 804. Further, the inhibition in assay [1] is 3.6% (inactive); in assay [3], -110% (inactive); in assay [7], 4.3% (inactive); in assay [8], 37.6% (inactive). The inhibition of aggregation in assay [2] was -2% (inactive). Further, the results for the nuclei count in assay [2] and in assay [3] were 103% and 128%, respectively. Moreover, the fluorescence slope in assay [4] was -0.438 (inactive). In addition, the NADPH fluorescence slope in assay [5] was 6.3e-06 (inactive). For the same compound, in assay [6], the slope is 0.00384 (inactive).
As for `CC(=O)NC(Cc1ccccc1)C(=O)NC1CCN(C(=O)c2cnccn2)CC1` (centres undefined), in assay [1], the cell count is 991. For the same compound, the inhibition was -1% (inactive) in assay [1], -54.3% (inactive) in assay [3], 12.1% (inactive) in assay [7] and 28.6% (inactive) in assay [8]. Moreover, the inhibition of aggregation in assay [2] is -7% (inactive). The nuclei count in assay [2] is 136%; in assay [3], 120%. The fluorescence slope in assay [4] was -0.48 (inactive). In assay [5], the NADPH fluorescence slope was -2.5e-05 (inactive). Also, the slope in assay [6] is 0.00556 (inactive).
Take `O=C(Nc1ccc2c(c1)OCO2)c1ccc(CN2CCOCC2)cc1`: the cell count in assay [1] came to 361. The inhibition is -5.1% (inactive) in assay [1], -117% (inactive) in assay [3], -25.7% (inactive) in assay [7] and -76.1% (inactive) in assay [8]. The inhibition of aggregation in assay [2] is -32% (inactive). Further, the nuclei count in assay [2] was 110%; in assay [3] it was 122%. Moreover, the fluorescence slope in assay [4] is -0.491 (inactive). Besides, the NADPH fluorescence slope in assay [5] was -3.3e-05 (inactive). Besides, the slope in assay [6] was 0.00498 (inactive).
With `[O-][n+]1c2ccc3nonc3c2nn1-c1ccccc1Cl`, in assay [1], the cell count is 340. For the same compound, the inhibition in assay [1] is 8.5% (inactive); in assay [3], -21.9% (inactive); in assay [7] it was 0.797% (inactive); in assay [8] it was -2.81% (inactive). Moreover, the inhibition of aggregation in assay [2] was -11.3% (inactive). Further, the nuclei count in assay [2] came to 111%; in assay [3], 118%. The fluorescence slope in assay [4] is -0.507 (inactive). The NADPH fluorescence slope in assay [5] is -5.7e-05 (inactive). The slope in assay [6] is 0.0043 (inactive).
On to `O=C(CSc1nnc2ccccn12)c1ccccc1`, for which the cell count in assay [1] came to 535. The inhibition was 7.7% (inactive) in assay [1], 23.4% (inactive) in assay [3], -34.1% (inactive) in assay [7] and -86.4% (inactive) in assay [8]. For the same compound, the inhibition of aggregation in assay [2] was 2.2% (inactive). Besides, the nuclei count in assay [2] is 105%; in assay [3], 70.9%. The fluorescence slope in assay [4] was -0.46 (inactive). Further, the NADPH fluorescence slope in assay [5] is 4e-05 (inactive). Also, the slope in assay [6] is 0.00782 (inactive).
